From paper PMC5913336, “True equilibrium measurement of transcription factor-DNA binding affinities using automated polarization microscopy” come the findings set out here.

What is called Kd is the constant that tells how readily two partners part at equilibrium.

The assay has as its target T1, EcR (Drosophila melanogaster, UniProt P34021 251-348).
T1 sequence: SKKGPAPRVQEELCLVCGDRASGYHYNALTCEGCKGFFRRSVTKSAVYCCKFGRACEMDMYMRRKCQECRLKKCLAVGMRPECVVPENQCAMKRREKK
The assay can be described thus: FP; 33 mM phosphate pH 7.0, 90 mM NaCl, 0.01% Tween 20, 0.1 mM DTT, 0.5% agarose; room temperature. The conditions noted are these: tags: N-GST (pGEX-6P-1, kept); dsDNA, one strand shown.
GAATGACCCCTCC: the binding signal was 1.29 Kd / Kd of best base at the position.

For the sequence GAGTGACCCCTAC, the binding signal was 1.99 Kd / Kd of best base at the position.

GAATGACCCCGAC: the binding signal is 1.46 Kd / Kd of best base at the position.

As for GAATTACCCCTAC, the binding signal was 11.6 Kd / Kd of best base at the position.

For the sequence GAATGGCCCCTAC, the binding signal is 5.84 Kd / Kd of best base at the position.

GAATGACCCCTAC displayed a Kd of roughly 23.7 nM.

For GAATGACCCCAAC, the binding signal is 1.46 Kd / Kd of best base at the position.

Turning to GAATGTCCCCTAC, the binding signal was 6.26 Kd / Kd of best base at the position.

Turning to GCATGACCCCTAC, the binding signal was 2.1 Kd / Kd of best base at the position.

Consider AAATGACCCCTAC, for which the binding signal is 1.94 Kd / Kd of best base at the position.

GTATGACCCCTAC: the binding signal was 1.76 Kd / Kd of best base at the position.

For GAATGACTCCTAC, the binding signal is 7.37 Kd / Kd of best base at the position.

With GAATGAGCCCTAC, the binding signal was 12.7 Kd / Kd of best base at the position.

As to GAATGACACCTAC, the binding signal is 4.55 Kd / Kd of best base at the position.

For GAATGACCCCTGC, the binding signal is 1.47 Kd / Kd of best base at the position.

In the case of GAATGACCCCTAG, the binding signal is 1.29 Kd / Kd of best base at the position.

Regarding GAAGGACCCCTAC, the binding signal was 10 Kd / Kd of best base at the position.

GAATGACCCTTAC: the binding signal is 1.59 Kd / Kd of best base at the position.

Turning to GAACGACCCCTAC, the binding signal was 3.06 Kd / Kd of best base at the position.

For TAATGACCCCTAC, the binding signal is 1.83 Kd / Kd of best base at the position.

For the sequence GAATGACCGCTAC, the binding signal is 2.37 Kd / Kd of best base at the position.

Take GGATGACCCCTAC: the binding signal is 1.78 Kd / Kd of best base at the position.

For the sequence GAATGATCCCTAC, the binding signal was 9.3 Kd / Kd of best base at the position.

In the case of GAATGACCCCCAC, the binding signal is 1.69 Kd / Kd of best base at the position.

For GAATGAACCCTAC, the binding signal is 1.84 Kd / Kd of best base at the position.

As for GAATGACCCCTAA, the binding signal was 1.25 Kd / Kd of best base at the position.

On to GACTGACCCCTAC, for which the binding signal is 2.46 Kd / Kd of best base at the position.

For CAATGACCCCTAC, the binding signal was 1.8 Kd / Kd of best base at the position.

Turning to GAATGACCCCTTC, the binding signal was 1.34 Kd / Kd of best base at the position.

Take GAATGCCCCCTAC: the binding signal is 3.38 Kd / Kd of best base at the position.

Turning to GAATGACCCATAC, the binding signal was 2.6 Kd / Kd of best base at the position.

Take GAATGACCCGTAC: the binding signal was 2.06 Kd / Kd of best base at the position.

For the sequence GATTGACCCCTAC, the binding signal was 1.87 Kd / Kd of best base at the position.

As for GAATGACCACTAC, the binding signal was 5.04 Kd / Kd of best base at the position.

Regarding GAATCACCCCTAC, the binding signal is 9.57 Kd / Kd of best base at the position.

As for GAAAGACCCCTAC, the binding signal was 8.21 Kd / Kd of best base at the position.

As for GAATGACGCCTAC, the binding signal was 19.5 Kd / Kd of best base at the position.

For GAATGACCTCTAC, the binding signal is 1.03 Kd / Kd of best base at the position.

For the sequence GAATAACCCCTAC, the binding signal is 3.47 Kd / Kd of best base at the position.
